The results in this text go back to PubChem BioAssay (NCATS).

Inconclusive results are not listed. Calls of active or inactive are those of the source. Unless noted, the call rests on the fitted dose curve; in most records, active means well fitted curve in the direction sought with a large enough effect; inconclusive means small, poorly fitted or top-dose-only effect, or another doubt; inactive means no such curve, though single readings can be large; an effect the other way counts as inactive or inconclusive.

Test [1] concerns the target Arylsulfatase A (Homo sapiens) (UniProt P15289). Nature of the test: qHTS screen for enhancers of Arylsulfatase A (ASA1): LOPAC Validation Assay (AID 720538). Further: potency means the concentration at half of the fitted maximal effect. The method, boiled down: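 MLD patient fibroblasts (SV40, ASA-I179S), 1536-well; adhere 6 hrs; cpd 48h, 37 degree C, 5% CO2; pNCS 0.5mM final in lysis buffer, 14h RT; stop 1N NaOH final; fluor. Ex525/Em598.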
(qHTS replaces the single test concentration by a dilution series.)

Test [2] in a line: qHTS for compounds that reverse cellular toxicity of Amyloid beta (A-beta) peptide in yeast: LOPAC Validation Assay (AID 720559).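 Further: plate controls were DMSO for no effect and equimolar ferric chloride plus clioquinol rescue for full effect.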 A digest of the protocol:
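Medium dispensed, compounds pinned, A-beta yeast suspension added; plates held at 30 C for 48 hr; absorbance measured at 600 nm to gauge growth; values scaled between DMSO and FeCl3/clioquinol (equimolar) controls.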

Test [3] can be described thus: qHTS for Activators of Parkin Expression: LOPAC Validation Assay (NLuc Reporter) (AID 720572). A digest of the protocol:
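Cells harboring the Parkin-promoter coincidence reporter were treated for 24 h at seven concentrations. NLuc output was measured sequentially after the FLuc channel and scaled between DMSO and positive control values.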

Test [4] can be described thus: qHTS for Activators of Parkin Expression: LOPAC Validation Assay (FLuc Reporter) (AID 720573). The method, boiled down:
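Cells seeded, 24 h; compounds pinned, 7-pt dose response; 24 h at 37 C/5% CO2; volume reduced; FLuc reagent 10 min RT; luminescence read. Normalization: DMSO = 0, positive control = 100%.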

Test [5] has as its target T1, Hexokinase-4 (Homo sapiens) + Glucokinase regulatory protein (Homo sapiens) (UniProt P35557+Q14397). Put plainly: qHTS assay for inhibitors of recombinant human GCK-GKRP interaction: Diaphorase-coupled assay (AID 743205). A digest of the protocol:
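25 mM Hepes pH 7.6, 5 mM glucose, 0.4 mM ATP, 4 U/ml G6PDH; 10 nM each GST-GCK/FLAG-GKRP. Kinetic fluorescence read, 1/min × 30 min. Normalized: DMSO ± enzyme = max/min.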

Test [6] concerns the target T1, Hexokinase-4 (Homo sapiens) + Glucokinase regulatory protein (Homo sapiens). Put plainly: qHTS assay for inhibitors of recombinant human GCK-GKRP interaction: ADP-Glo assay (AID 743206).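 Further: plate controls were DMSO plus enzyme for no effect and no enzyme for full effect.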 The method, boiled down:
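Pin-transferred compounds meet a 15 nM GST-GCK/15 nM FLAG-GKRP/2 uM S6P mix (dispense concentrations). ATP is then added to 0.4 mM final with 5 mM glucose, and the reaction runs 60 min at room temperature. ADP is quantified luminescently.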

Test [7] shares this target. Nature of the test: qHTS assay for inhibitors of recombinant human GCK-GKRP interaction: HTRF assay (AID 743207).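 Further: 0% = DMSO with GCK present and -100% = DMSO wells lacking GCK.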 A digest of the protocol: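 5 nM GST-GCK + 5 nM FLAG-GKRP + 2 uM S6P, pH 7.1 buffer (25 mM Hepes, 2 mM MgCl2, 25 mM KCl, 1 mM DTT, Tween/BSA); pin-transferred cpd; anti-FLAG XL665/anti-GST K; 60 min RT; HTRF.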
Test [8] in a line: qHTS Assay for Identifying Gametocytocidal Compounds (AID 743244).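 Further: on the % scale 0 is the no-effect control and ±100 the full control effect; actives lower the fluorescent signal which means gametocytes are killed.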 The following applies: P. falciparum 3D7 stage III-V gametocytes, alamarBlue, 72 h; max response: stronger effect = lower value. The method, boiled down:
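Using 20,000 stage III–V 3D7 gametocytes per well, compounds were incubated 72 h under 37 °C/5% CO2. Viability was then assessed by 24 h alamarBlue reduction, measured fluorometrically at 525/598 nm.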

Test [9] in a line: qHTS profiling of the MIPE4 collection as inhibitors of Plasmodium falciparum (3D7) proliferation (AID 743344; call rule not given here;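 further: scaled between DMSO vehicle wells and 0.29 µM artemisinin as full inhibition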). The following applies: P. falciparum 3D7 in erythrocytes, SYBR Green DNA fluorescence, 72 h; at 28.5 µM (top of the series). The method, boiled down: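 Parasite DNA was quantified by SYBR Green I fluorescence (ex 485, em 535 nm) after overnight lysis in saponin/Triton buffer at room temperature. Cultures at 0.3% parasitemia and 2.5% hematocrit were first exposed to compound for 72 h at 37 C; signals were normalised to artemisinin (0.29 uM) and vehicle wells.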

Test [10] can be described thus: qHTS assay for small molecule agonists of the antioxidant response element (ARE) signaling pathway measured by Nrf2-dependant transcriptional activity - cell viability counter screen (AID 720653; active means well fitted curve in the direction sought with a large enough effect in the repeat runs; an effect the other way counts as inactive or inconclusive; further: on the % scale 0 is the no-effect control and ±100 the full control effect). The following applies: ARE-bla HepG2 viability, CellTiter-Glo ATP luminescence, 16 h; stronger effect = lower value. A digest of the protocol: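 ARE-bla HepG2 cells (2,000/well) rested 5 hrs at 37C/5% CO2, then exposed to compounds in DMSO for 16 hrs. Viability was read in the same wells as intracellular ATP by luminescence, 30 min at room temperature after reagent addition.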

The nature of test [11]: qHTS assay for cell viability of HEK293 cells (AID 743288). Further: on the % scale 0 is the no-effect control and ±100 the full control effect; nearly all actives have a fitted effect of over 50% in size. The following applies: ATP luminescence (CellTiter-Glo), 18 h; max response: stronger effect = lower value. A digest of the protocol:
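Viable-cell counts were inferred from luciferase-based ATP content in HEK293 cells seeded at 2,000/well, pre-incubated ≥5 h, then dosed with DMSO-solubilised compounds for 18 h at 37 C.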

The nature of test [12]: qHTS assay for cell viability of the p53RE-bla HCT-116 cell line (AID 743292). Further: on the % scale 0 is the no-effect control and ±100 the full control effect; nearly all actives have a fitted effect of over 55% in size. A digest of the protocol:
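CellSensor p53RE-bla HCT-116 cells (4,000/well) pre-incubated 5 h at 37 C, then exposed to compounds in DMSO for 16 h at 37 C. Viability read as ATP content by CellTiter-Glo luminescence after 30 min at room temperature.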

T1 sequence (P35557 whole entry, looked up): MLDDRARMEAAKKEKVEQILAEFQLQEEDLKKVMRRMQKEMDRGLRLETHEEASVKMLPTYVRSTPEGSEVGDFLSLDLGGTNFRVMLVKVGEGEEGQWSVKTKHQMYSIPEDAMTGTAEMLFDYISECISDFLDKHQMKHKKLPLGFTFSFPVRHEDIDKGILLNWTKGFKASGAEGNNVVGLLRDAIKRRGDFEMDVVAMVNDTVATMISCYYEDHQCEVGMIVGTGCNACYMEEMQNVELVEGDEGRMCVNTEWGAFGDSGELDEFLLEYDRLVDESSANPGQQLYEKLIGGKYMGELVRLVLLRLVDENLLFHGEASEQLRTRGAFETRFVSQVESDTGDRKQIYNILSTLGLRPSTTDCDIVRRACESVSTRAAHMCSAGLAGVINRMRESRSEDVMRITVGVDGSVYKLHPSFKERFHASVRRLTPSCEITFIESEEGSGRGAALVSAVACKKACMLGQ
T1 sequence (Q14397 whole entry, looked up): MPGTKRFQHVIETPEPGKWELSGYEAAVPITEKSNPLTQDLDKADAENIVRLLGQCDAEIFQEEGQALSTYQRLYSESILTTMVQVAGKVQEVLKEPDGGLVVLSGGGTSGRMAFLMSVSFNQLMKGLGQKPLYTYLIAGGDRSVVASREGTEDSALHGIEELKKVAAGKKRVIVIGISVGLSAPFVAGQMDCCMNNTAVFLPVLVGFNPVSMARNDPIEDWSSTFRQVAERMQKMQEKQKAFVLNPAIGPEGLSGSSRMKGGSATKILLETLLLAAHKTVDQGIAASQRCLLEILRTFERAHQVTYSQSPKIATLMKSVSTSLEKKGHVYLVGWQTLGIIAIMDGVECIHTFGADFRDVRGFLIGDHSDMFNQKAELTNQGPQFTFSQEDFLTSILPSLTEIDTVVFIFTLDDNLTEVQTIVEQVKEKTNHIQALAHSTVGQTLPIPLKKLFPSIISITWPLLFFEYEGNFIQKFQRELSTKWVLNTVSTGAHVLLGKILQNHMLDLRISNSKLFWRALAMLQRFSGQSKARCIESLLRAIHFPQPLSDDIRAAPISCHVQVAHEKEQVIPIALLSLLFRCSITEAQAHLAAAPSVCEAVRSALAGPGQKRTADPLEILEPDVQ
Chain of Arylsulfatase A (Homo sapiens) (P15289 whole entry, looked up): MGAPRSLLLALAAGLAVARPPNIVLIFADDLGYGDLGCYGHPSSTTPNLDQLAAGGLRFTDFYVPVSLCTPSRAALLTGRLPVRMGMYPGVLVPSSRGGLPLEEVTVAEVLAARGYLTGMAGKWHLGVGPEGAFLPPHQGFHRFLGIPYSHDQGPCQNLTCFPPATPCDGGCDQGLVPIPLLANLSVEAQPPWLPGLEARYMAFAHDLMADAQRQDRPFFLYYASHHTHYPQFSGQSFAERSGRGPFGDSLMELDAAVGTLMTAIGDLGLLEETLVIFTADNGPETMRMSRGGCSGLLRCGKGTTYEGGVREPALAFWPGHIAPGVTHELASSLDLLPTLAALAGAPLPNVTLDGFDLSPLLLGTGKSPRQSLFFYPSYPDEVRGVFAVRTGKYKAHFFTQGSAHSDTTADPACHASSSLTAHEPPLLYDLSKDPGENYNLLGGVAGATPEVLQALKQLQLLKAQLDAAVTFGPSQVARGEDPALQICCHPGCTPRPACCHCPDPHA

On to `NC1(C(=O)O)CC1`, for which the Potency result in [1], in test [3], in test [4], in test [5], in test [6] and in test [7] was “inactive” each time. Moreover, in test [2], the compound was classed as inactive. Further, in test [8], the max response was 4.84% (inactive).

In the case of `CCOC(=O)C12CC1/C(=N/O)c1ccccc1O2` (centres undefined), the Potency result in test [1], in [3], in test [4], in [5] and in test [6] was “inactive” in each case. Also, the outcome in test [2] was inactive. The max response in test [8] is 0.715% (inactive).

Consider `Cc1nc(N=Nc2ccc(S(=O)(=O)O)cc2S(=O)(=O)O)c(COP(=O)(O)O)c(C=O)c1O`, for which the Potency result in test [1], in test [3], in test [4], in test [5] and in [6] was “inactive” throughout. In test [2], the result was inactive. In test [8], the max response is 14.8% (inactive). The parasite growth, % of DMSO control in test [9] was found to be 98.1%.

Consider `CCCCCCCCCCC(C)(C)C(=O)Nc1c(OC)cc(OC)cc1OC`, for which the Potency entry in [1], in [3], in test [4], in test [5] and in [6] was “inactive” in each case. For the same compound, the call in [2] was inactive. In addition, in test [8], the max response was -6% (inactive).

Consider `CC(C)NCC(O)COc1ccc(CC(N)=O)cc1` (centres undefined), for which the Potency entry in test [1], in [3], in test [4], in test [5] and in test [6] was “inactive” throughout. For the same compound, the compound was called inactive in [2]. Besides, in test [8], the max response was 27.5% (inactive).

Turning to `Nc1ccc(-c2ccc3ccccc3n2)cc1`, the Potency entry in [1], in test [3], in test [5], in test [6] and in test [7] was “inactive” each time. Moreover, in [2], the outcome was inactive.

With `CCCCOc1cc(CC2CNC(=O)N2)ccc1OC` (centres undefined), the Potency entry in test [1], in test [3], in [4], in test [5], in [6] and in test [7] was “inactive” each time. In test [2], the outcome was inactive. Also, the max response in test [8] was 22.4% (inactive).

As for `CCCC(=O)NCCc1c2n(c3ccc(OC)cc13)CCCc1ccccc1-2`, the Potency entry in [1], in test [3], in test [4], in test [5] and in [6] was “inactive” each time. For the same compound, the call in test [2] was inactive. In test [8], the max response was 19.4% (inactive).

`COc1cc2c(CCNC(C)=O)c[nH]c2cc1O`: the Potency in test [1] is 37.9 µM (active). Also, the result in test [2] was inactive. The Potency entry in test [3], in test [4], in test [5] and in test [6] was “inactive” in each case. In addition, the max response in test [8] is 18.4% (inactive).

Consider `CC1CCN=C(N)S1` (centres undefined), for which the Potency result in test [1], in [3], in test [4], in [5] and in test [6] was “inactive” throughout. In addition, the compound was classed as inactive in test [2]. In addition, in test [8], the max response was -7.18% (inactive).

In the case of `COC(=O)C(N)Cc1ccc(Cl)cc1` (centres undefined), the Potency entry in test [1], in [3], in [4], in test [5], in test [6] and in [7] was “inactive” each time. Further, in [2], the result was inactive. Further, in test [8], the max response was 4.72% (inactive).

Take `NS(=O)(=O)c1cccc2c1c([N+](=O)[O-])cc1nc(O)c(O)nc12`: the Potency in [1] was 10.7 µM (active). For the same compound, in [2], the compound was classed as inactive. Also, the Potency result in test [3], in test [4], in [5], in [6] and in test [7] was “inactive” in each case. The max response in test [8] was 24.6% (inactive).

Turning to `COc1ccc2c(c1)CCC1C2CC[C@@]2(C)C1CC[C@@H]2NCCCCCCN1C(=O)C=CC1=O` (some centres undefined), the Potency entry in test [1], in test [3], in [5], in [6] and in test [7] was “inactive” in each case. For the same compound, in [2], the result was inactive.

Take `CC(N)(Cc1ccc(O)c(O)c1)C(=O)O` (centres undefined): the Potency entry in [1], in [3], in test [4], in [5], in test [6] and in test [7] was “inactive” each time. In test [2], the compound was classed as inactive. For the same compound, in test [8], the max response was 8.06% (inactive).

Consider `Cn1c(=O)c2[nH]c(C3CCCC3)nc2n(C)c1=O`, for which the Potency result in [1], in test [3], in [4], in [5], in test [6] and in test [7] was “inactive” each time. For the same compound, in test [2], the call was inactive. The max response in test [8] is 9.69% (inactive).

Turning to `O=c1[nH]c2ccccc2c2ccccc12`, the Potency result in test [1], in test [3], in [4], in test [5] and in test [6] was “inactive” each time. In test [2], the call was inactive. In test [8], the max response was 36% (inactive).

Take `CC(N)=O`: the Potency result in test [1], in [3], in [4], in [5], in [6] and in test [7] was “inactive” throughout. For the same compound, the call in [2] was inactive. Moreover, in test [8], the max response is 12.7% (inactive).

For `N#C/C(=C\c1ccc(O)c(O)c1)C(=O)NCCCNC(=O)/C(C#N)=C/c1ccc(O)c(O)c1`, the Potency result in [1], in [3], in [4], in [6] and in [7] was “inactive” each time. The result in test [2] was inactive. Moreover, in [8], the max response is 5.33% (inactive).

`Cc1cc2c(cc1Cl)N(C(=O)Nc1ccnc3ccccc13)CC2`: the Potency result in test [1], in test [3], in test [4], in test [5] and in test [6] was “inactive” in each case. Also, the compound was called inactive in test [2]. Also, in test [8], the max response was 6.93% (inactive).

For the compound `O=C(O)/C(=C/c1c(C(=O)O)[nH]c2cc(Cl)cc(Cl)c12)c1ccccc1`, the Potency entry in [1], in test [3], in [4], in test [5], in test [6] and in test [7] was “inactive” throughout. In addition, the compound was classed as inactive in test [2]. The max response in [8] is 2.21% (inactive).

Consider `O=C(O)/C=C/c1ccc(O)c(O)c1`, for which the Potency result in test [1], in [3], in test [4], in test [5], in test [6] and in test [7] was “inactive” throughout. Moreover, the compound was called inactive in test [2]. For the same compound, the max response in [8] was 8.93% (inactive).

Turning to `NC/C=C\C(=O)O`, the Potency entry in test [1], in test [3], in [4], in test [5], in [6] and in test [7] was “inactive” each time. The result in test [2] was inactive. Moreover, in test [8], the max response was 7.58% (inactive).

For the compound `CNC(=O)c1cc2c(cn1)[nH]c1ccccc12`, the Potency result in [1], in test [3], in test [5], in [6] and in [7] was “inactive” each time. For the same compound, the outcome in test [2] was inactive. Besides, in [8], the max response is 10.2% (inactive).

As to `Nc1ncnc2c1ncn2C1CCCO1` (centres undefined), the Potency in [1] was 2.69 µM (active). The compound was called inactive in test [2]. Further, the Potency entry in test [3], in [4], in test [5], in [6] and in test [7] was “inactive” each time. Besides, the max response in test [8] is -5.04% (inactive).

On to `N=C(N)c1ccc(N)cc1`, for which the Potency result in test [1], in test [3], in test [4], in test [5], in test [6] and in test [7] was “inactive” each time. Also, the call in test [2] was inactive. Moreover, the max response in test [8] is -4.7% (inactive).

On to `N[C@@H](CCCC(=O)O)C(=O)O`, for which the Potency entry in test [1], in [3], in [4], in [5], in test [6] and in test [7] was “inactive” throughout. Moreover, the result in [2] was inactive. The max response in test [8] was 28.3% (inactive).

For `CC1=C(/C=C/C(C)=C/C=C/C(C)=C\C(=O)O)C(C)(C)CCC1`, the Potency result in test [1], in test [3], in [5], in [6], in test [7] and in test [12] was “inactive” each time. Moreover, the result in [2] was inactive. Besides, the max response in test [10] is 3.98% (inactive); in test [8], 17.8% (inactive); in test [11], 0.628% (inactive).
